Molecules are shown by their SMILES. This is part of a sample that, as a whole, favours compounds with a hit. Of some 83,000 tested, about 20% had one in any assay.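 Single-dose data. Exposure time 48 hours. Values below 10 considered active.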 A number with no mark means an inactive call. Active and inactive are the calls of the source.

Experiment in all cases: NCI-60 one-dose screen, 48 h (100 = growth as untreated, 0 = no growth, -100 = all killed)
What all share (conditions): 10 µM unless noted

For assay [1], the system named is SR leukemia.
For assay [2], the system named is RPMI-8226 leukemia.
Assay [3] relates to OVCAR-8 ovarian.
The subject of assay [4] is OVCAR-5 ovarian.
Assay [5] concerns OVCAR-4 ovarian.
Assay [6] has as its system SK-OV-3 ovarian.
In assay [7] the test system is IGROV1 ovarian.
In assay [8] the test system is OVCAR-3 ovarian.
Assay [9] has as its system NCI/ADR-RES ovarian.
Assay [10] relates to T-47D breast.
The subject of assay [11] is BT-549 breast.
In assay [12] the test system is MCF7 breast.
Assay [13] concerns HCT-116 colon.
Assay [14] deals with HCC-2998 colon.
The subject of assay [15] is KM12 colon.
The subject of assay [16] is MDA-MB-468 breast.
Assay [17] relates to HS 578T breast.
The subject of assay [18] is MDA-MB-435 melanoma.
The test system of assay [19] is SW-620 colon.

`COc1ccc([C@H](C)Nc2nc(Cl)nc3ccccc23)cc1`: the growth in assay [1] is 17.9%; in [2] it was 23.6%; in [3], 56.4%; in assay [4] it was 54.7%; in assay [5] it was 62.9%; in [6], 70.5%. Further, the growth in [7] is 63.2%; in assay [8], 78.7%; in [9] it was 21.5%; in [10] it was 49.4%; in assay [11], 60.3%; in assay [12] it was 28.8%. The growth was 20.9% in assay [13], 93.6% in [14], 43% in assay [15] and 15.1% in assay [16].

`CNC(=O)c1cccc(NC(=O)c2ccc3c(c2)nnn3/C(C#N)=C/c2ccccn2)c1`: the growth in assay [1] was -5.41% (active); in assay [2], -23.6% (active); in assay [3] it was 10%; in assay [4] it was 19.6%; in assay [5] it was 40.6%; in assay [6], 83.4%. In addition, the growth in assay [7] is -2.48% (active); in [8], -69.2% (active); in [9], 84.3%; in assay [10] it was -70.4% (active); in assay [11], -98.7% (active); in [12], -77.2% (active). Besides, the growth in [13] is -89% (active); in assay [14], -92.7% (active); in assay [15], 55.9%; in assay [16], -85.5% (active).

`Cn1cc(-c2cc(N)n3nc(-c4cn(C)c5ccccc45)cc3n2)c2cc(Cl)ccc21`: the growth in assay [1] was 4.5% (active); in [2], -8.66% (active); in [3], -91% (active); in [4], -13.9% (active); in [5], -34.5% (active); in [6] it was 72.1%. The growth in [8] was -44.6% (active); in assay [17] it was -11.1% (active); in assay [9], -11.5% (active); in assay [10], -30.9% (active); in [11], 63%; in [18] it was -71.9% (active). Besides, the growth in assay [19] is -35.3% (active); in assay [12], -69.9% (active); in assay [13], -89.1% (active); in assay [14] it was -73% (active); in assay [15], -50% (active); in [16], -31.9% (active).

On to `CCCSc1nc(NCCc2c[nH]c3ccccc23)c(C#N)c(-c2ccc(F)cc2)n1`, for which the growth in assay [1] is 6.1% (active); in assay [2] it was 38.4%; in [3], 65.2%; in [4], 82.6%; in assay [5] it was 70.7%; in [6] it was 72.3%. Also, the growth is 84.9% in assay [8]; 34.9% in [17]; 49.5% in assay [9]; 26.4% in assay [10]; 64.5% in assay [11]; 72.9% in assay [18]. In addition, the growth in assay [19] is 55.7%; in assay [12], 35.3%; in assay [13], 22.6%; in [14] it was 44.4%; in assay [15], 31.3%; in assay [16], 44.4%.

As for `N#Cc1c(-c2cccc(Cl)c2Cl)cc(-c2ccc3ccccc3c2)[nH]c1=O`, the growth was 67.4% in assay [1]; 68.3% in assay [2]; 41.5% in assay [3]; 77.4% in [4]; 4.49% (active) in assay [5]; 99.7% in [6]. The growth is 65.1% in [7]; 31.6% in assay [8]; 42.4% in assay [9]; 37.6% in [10]; -5.5% (active) in assay [11]; 52.9% in assay [12]. Also, the growth in assay [13] was 2.78% (active); in assay [14], 75.6%; in [15] it was 98.4%; in assay [16], 71.4%.

With `CN(C)c1nc(NCCNS(=O)(=O)c2ccc(C(=O)/C=C/c3ccc(Cl)cc3)cc2)nc(Nc2ccc(F)cc2)n1`, the growth in assay [1] was -41.1% (active); in assay [2], -17.6% (active); in [3], -73.5% (active); in [4], -67% (active); in assay [5] it was -28.3% (active); in [6], 26%. Moreover, the growth was -94.8% (active) in assay [8]; 25.8% in [17]; -83.5% (active) in assay [9]; -10% (active) in assay [10]; -66.9% (active) in [11]; -87.8% (active) in [18]. The growth was -95.1% (active) in [19]; -77.1% (active) in assay [12]; -91.4% (active) in assay [13]; -91.6% (active) in assay [14]; -83.6% (active) in [15]; -25.9% (active) in [16].

Take `N#Cc1ccc(/C=N/NC(=O)c2[nH]c3ccc(Br)cc3c2-c2ccccc2)o1`: the growth in assay [1] was 4.35% (active); in assay [2], 3.55% (active); in [3], -21.9% (active); in [4], 15.9%; in assay [5], 35%; in [6], 44%. Moreover, the growth was 13.9% in [7]; 14.6% in assay [8]; -40.9% (active) in [9]; 23.8% in [10]; -7.06% (active) in [11]; 7.95% (active) in [12]. For the same compound, the growth is 1.43% (active) in assay [13], -30.9% (active) in assay [14] and 6.36% (active) in assay [15].

For `O=C(O)c1ccc(-c2ccc(/C=N/NC(=O)c3[nH]c4ccc(Br)cc4c3-c3ccccc3)o2)cc1`, the growth in assay [1] is 5.35% (active); in assay [2], 14.8%; in assay [3], -15.4% (active); in assay [4], 75.9%; in [5], 38%; in assay [6], 41.1%. Besides, the growth is 17.8% in assay [7]; 1.4% (active) in [8]; 18.1% in assay [9]; 15.1% in [10]; -7.86% (active) in assay [11]; -49.6% (active) in assay [18]. Besides, the growth in assay [12] was 9.15% (active); in [13], 9.56% (active); in assay [14] it was 5.76% (active); in assay [15] it was 11.9%; in assay [16] it was -12.4% (active).

The record behind these values is PubChem BioAssay (NCI).
